In PubChem BioAssay:

Tested on: wheat germ agglutinin (Triticum aestivum), Alexa647-labelled
Assay: wheat germ agglutinin binders on compound microarrays, profiling panel, artefact control for SMM control-protein annotation, biochemical, small-molecule microarray, 635/667 nm fluorescence (AID 1140);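 note: score merges 667 nm feature emission with signal to noise over triplicate slides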
Details: WGA-A647 binding, 635 nm fluorescence, higher = more signal

Compound	composite z-score
C=C(COC)/C(=C/C[C@@H](OC(C)=O)c1cccc(OCCO)c1)c1cc(C(=O)OC)ccc1OC	-1.12
CCOC(=O)C[C@H]1[C@H](OC(=O)c2ccccc2-c2ccccc2)[C@@H](NC(=O)c2ccc(-c3ccccc3)cc2)c2cc(OCCCO)ccc2N1C(=O)Cc1ccc(OC)cc1	-0.12
[N-]=[N+]=NCc1ccccc1C[C@]1(C(=O)N2CCCCC2)N=C(c2ccc(OCCCO)cc2)O[C@H]1c1ccccc1CN=[N+]=[N-]	0.59
CO[C@H]1COC(=O)[C@@H](OCc2ccccc2)C=C[C@H](C)[C@@H](OC)COC(=O)[C@H](OCc2ccccc2)C=C[C@@H]1C	-0.244
COCCOC(=O)N1C(=O)[C@@]2(c3cc(C#CCNC(N)=O)ccc31)[C@H](c1ccc(OCCO)cc1)N1[C@H](c3ccccc3)[C@H](c3ccccc3)OC(=O)[C@H]1[C@@H]2C(=O)Nc1nc2ccccc2s1	0.755
CCOC(=O)C1=CC[C@@H](c2ccc(-c3ccc(OCc4ccccc4)cc3)c(OC)c2)N(S(=O)(=O)c2ccc(C)cc2)[C@H]1c1ccccc1	1.05
Cc1ccc(S[C@]2(C(=O)O)CC(=O)N(Cc3ccccc3)[C@@H]2c2ccc(CO)cc2)cc1	0.0681
Cc1ccc(S[C@]2(C(=O)NC(C)C)CC(=O)N(Cc3cc(C(F)(F)F)cc(C(F)(F)F)c3)[C@@H]2c2ccc(CO)cc2I)cc1	0.445
CO[C@@H]1COC(=O)[C@H](COCc2ccccc2)NC(=O)CC=C[C@@H](C)[C@H](OC)COC(=O)[C@H](COCc2ccccc2)NC(=O)CC=C[C@H]1C	-0.915
CCC1=C2CN(Cc3ccccc3Br)[C@@H]([C@@H](O)Cc3ccccc3)C2C=CCC1 (stereo not given in full)	0.291
COCCOC(=O)N1C(=O)[C@@]2(c3cc(C#CCC(C(=O)OC)C(=O)OC)ccc31)[C@H](c1ccccc1OCCO)N1[C@H](c3ccccc3)[C@H](c3ccccc3)OC(=O)[C@H]1[C@@H]2C(=O)N1CCCCCCC1	0.529
CO[C@@H]1COC(=O)[C@@H]2CCCN2C(=O)CC=C[C@@H](C)[C@H](OC)COC(=O)[C@@H]2CCCN2C(=O)CC=C[C@H]1C	-0.949
C=C(COC)/C(=C/C[C@H](OC(C)=O)c1ccc(OCCO)cc1)c1cnc2ccccc2c1	1.23
CC(=O)Nc1ccc([C@H]2[C@H](C)CC[C@H]3C(=O)N4[C@@H](CC[C@@H](C)[C@@H]4c4ccc(NC(C)=O)cc4)C(=O)N32)cc1	0.994
CN(C)CCCC[C@@H]1NC(=O)[C@@H]2C[C@H](C(=O)O)[C@H](c3ccc(O)cc3)N2C1=O	0.176
C[C@@H]1CC[C@H]2C(=O)N3[C@@H](CC[C@@H](C)[C@@H]3c3cccc(N4CCOCC4)c3)C(=O)N2[C@H]1c1cccc(Br)c1	1.04
CCCN1C(=O)[C@@]2(CCS(=O)(=O)c3ccccc3)N=C(c3ccc(OCCCO)cc3)O[C@H]2c2ccccc21	0.46
O=C(O)[C@@H]1Cc2c([nH]c3ccccc23)[C@@H](c2ccccc2)N1	0.0252
C[C@@H]1CC[C@H]2C(=O)N3CCC[C@H]3C(=O)N2[C@H]1c1ccc(Br)cc1	-0.169
CCC#CCN(Cc1ccccc1Br)[C@H](/C=C/c1ccccc1)[C@@H](O)Cc1ccccc1	-0.518
[N-]=[N+]=NCc1ccccc1C[C@]1(C(N)=O)N=C(c2ccc(OCCCO)cc2)O[C@H]1c1ccccc1CN=[N+]=[N-]	1.32
C=CCC(OC(C)=O)[C@@H]1[C@@H](N(Cc2ccc(-c3ccccc3)cc2)C(=O)c2ccc(-c3ccccc3)cc2)c2cc(OCCCO)ccc2N1C(=O)Cc1ccc(OC)cc1 (stereo not given in full)	0.192
O=C1C[C@@](C(=O)NC2CC2)(c2ccc([N+](=O)[O-])cc2)[C@@H](c2ccc(CO)cc2I)N1CC12CC3CC(CC(C3)C1)C2	0.793
Cc1ccc(N2C(=O)c3ccccc3[C@@H](C(=O)NCC(F)(F)F)[C@@H]2c2ccc(CO)cc2)nc1	-0.925
C=CC[C@]1(C(=O)O)N=C(c2ccc(OCCCO)cc2)O[C@H]1c1ccccc1	1.25
